PMC7819943, “Rice protein-binding microarrays: a tool to detect cis-acting elements near promoter regions in rice”
Whole data set: some 68,000 sequences, median “fluorescence intensity (a.u.)” near 9,100, cut for the highest 2% near 16,000. The entries come from a sample that favours the highest values as a whole.

These sequences were tested against OsWRKY34 (Oryza sativa, UniProt Q0JBA9 1-250) (assay: protein-binding microarray (RPBM); PBS, 2% BSA, 51.3 ng/ul salmon testes DNA, 50 uM zinc acetate, 200 nM TF, 25 C, 1 h; high values mean tight binding). Conditions: protein: recombinant; tags: N-terminal polyhistidine and DsRed monomer fusion (pET32a); label: CyDye5-dUTP incorporated in the synthesized complementary strand; 3' TTTTT single-stranded linker to array surface; dsDNA, one strand shown.
Sequence of OsWRKY34 (Q0JBA9 entry or part of it): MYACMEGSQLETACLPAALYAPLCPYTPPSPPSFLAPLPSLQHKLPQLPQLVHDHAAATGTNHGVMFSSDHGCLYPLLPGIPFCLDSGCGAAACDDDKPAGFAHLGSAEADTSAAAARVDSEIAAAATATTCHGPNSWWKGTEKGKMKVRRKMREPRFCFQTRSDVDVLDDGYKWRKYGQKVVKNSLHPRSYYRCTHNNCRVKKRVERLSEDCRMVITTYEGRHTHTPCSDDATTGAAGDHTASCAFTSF
Outline: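 Ni–NTA purification followed expression in E. coli BL21-CodonPlus of transcription factors fused N-terminally to a polyhistidine tag and DsRed. At 200 nM in PBS with 2% BSA, salmon testes DNA and 50 µM zinc acetate, the protein was incubated for 1 h at 25 °C with a custom Agilent array that had been primer-extended with Cy5-dUTP and blocked with 2% BSA. After washing, the array was read on an Axon 4000B scanner. The binding signal is per-feature fluorescence intensity in arbitrary units.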
For “ATTTTTTTCGGTTTGGTTGATTTTATTGAGTTACATTTACCGGAGTCACCTAGTGCAG”, the binding signal was 10900 fluorescence intensity (a.u.). In the case of “TATATATATATATATATATATATATATATATATAAAGAGACGGAGTCACCTAGTGCAG”, the binding signal is reported as 11100 fluorescence intensity (a.u.). “ATAATCTCCACATGCATCGTCGCTGTATTTTTTGGTTTCACGGAGTCACCTAGTGCAG” was tested, and the binding signal was 8510 fluorescence intensity (a.u.). In the case of “GGTGGTGCGCGAGCGTCGGCGGTCGGCGGGAGGGCGGGAGCGGAGTCACCTAGTGCAG”, the binding signal is reported as 9180 fluorescence intensity (a.u.). With “TTTTTCAATTTTTGGTTAAAATTTTTGGGGCTTTTCTTCGCGGAGTCACCTAGTGCAG” the binding signal was 8990 fluorescence intensity (a.u.). “GCTCTCTTTCCGCTTCTACCCTCGTCACGTCCACGAAATCCGGAGTCACCTAGTGCAG” was tested, and the binding signal was 14900 fluorescence intensity (a.u.). For “ACGCCGCCGTTGCACTTCTCTGCACGCCATTGATCCGATCCGGAGTCACCTAGTGCAG”, the binding signal was 8480 fluorescence intensity (a.u.). In the case of “GTGGCTTGAAAGGTCTGTGTGTTCTTGTTTGGGATTGAGGCGGAGTCACCTAGTGCAG”, the binding signal is reported as 8440 fluorescence intensity (a.u.). For “CTCCTCTCGCCGCCGCCGCCACCGCCACCGCCGCCGCTCCCGGAGTCACCTAGTGCAG”, the binding signal was 10100 fluorescence intensity (a.u.). “TCCCACCCGCTGCCACCAAAACCCTCCCCGCGCCCGGTCCCGGAGTCACCTAGTGCAG” was tested, and the binding signal was 10500 fluorescence intensity (a.u.). “GCGGGCAGTGGGCGCGAGATCTCATCCGAGTGGGTGGGCGCGGAGTCACCTAGTGCAG” was tested, and the binding signal was 8060 fluorescence intensity (a.u.). In the case of “TTTCCCACGTTTTGTCATTTTTTCAGCTATATATTAATTTCGGAGTCACCTAGTGCAG”, the binding signal is reported as 12000 fluorescence intensity (a.u.). “TTGGCGGTGGAGGCGGTGGTGGCTTTGGAGGAGACGGTGGCGGAGTCACCTAGTGCAG” was tested, and the binding signal was 8650 fluorescence intensity (a.u.). For “GGGGTTATGGTGGATTTGGTGCTTTGGGGCATTATGTTTACGGAGTCACCTAGTGCAG”, the binding signal was 13800 fluorescence intensity (a.u.). With “GAGGCTGGGCTGGGCGGGCGTATCGTTCCTGCTCCCGGAGCGGAGTCACCTAGTGCAG” the binding signal was 25400 fluorescence intensity (a.u.). In the case of “CCCATTCTAGATATTAACTACTAATCTGACTCTATTTTTTCGGAGTCACCTAGTGCAG”, the binding signal is reported as 8880 fluorescence intensity (a.u.). For “CCATATCGTTTTGACGTTTTTAGTGTAGGTCAATTTATAGCGGAGTCACCTAGTGCAG”, the binding signal was 8170 fluorescence intensity (a.u.). “ACTCCCTCCTTCCCTAAATGTTTGACACCGTTGACTTTTTCGGAGTCACCTAGTGCAG” was tested, and the binding signal was 19600 fluorescence intensity (a.u.). With “CCCTCCTCTCCGCGCGCGCCACCTGTCCATCCGCGCGGAGCGGAGTCACCTAGTGCAG” the binding signal was 8970 fluorescence intensity (a.u.). In the case of “ATGCTCCTACTTTCCTTTGCTGTATATATTACTCCATTTGCGGAGTCACCTAGTGCAG”, the binding signal is reported as 8260 fluorescence intensity (a.u.). “AATTCATTTGTCTTGGTACGCTGTTGGGGCGTAATAGGGGCGGAGTCACCTAGTGCAG” was tested, and the binding signal was 13200 fluorescence intensity (a.u.). For “TTTTTAATAGATGACGCCGTTGACTTTTTCTCACATGTTTCGGAGTCACCTAGTGCAG”, the binding signal was 34300 fluorescence intensity (a.u.). In the case of “GCTAGCTGCTGTCTTGTGTTGTGTTGTGTTGTGTGGCATGCGGAGTCACCTAGTGCAG”, the binding signal is reported as 8220 fluorescence intensity (a.u.). “CCTTTTTTTTTCCGAGTGTGTGGCTCTCAGATGGAGTTAGCGGAGTCACCTAGTGCAG” was tested, and the binding signal was 8450 fluorescence intensity (a.u.). “TCACCGGGCGGTCACCGGAGGCGGAGGCGGAGGGAGGGGCCGGAGTCACCTAGTGCAG” was tested, and the binding signal was 10200 fluorescence intensity (a.u.). “GACGGTGGCCATTCTAATTCCTCTATTGCAGGGTCTAACTCGGAGTCACCTAGTGCAG” was tested, and the binding signal was 8310 fluorescence intensity (a.u.). With “GACTGATTTGTTTTTTTTTTCTCCCGGTTTTTTCGACGGACGGAGTCACCTAGTGCAG” the binding signal was 9270 fluorescence intensity (a.u.). “GGTTTGGTTTTGTTTAGTGGGTTAGAAGCCAATGAGAGCACGGAGTCACCTAGTGCAG” was tested, and the binding signal was 10300 fluorescence intensity (a.u.). For “CAGTCTGTCTTGGTCTCTTTGTTCAGTCATGGTCTCTCTTCGGAGTCACCTAGTGCAG”, the binding signal was 19000 fluorescence intensity (a.u.). In the case of “GTTATGGGTTTGATTTTTTTTCGTTTAGAAAGTTATGGGTCGGAGTCACCTAGTGCAG”, the binding signal is reported as 9220 fluorescence intensity (a.u.). “GCCATCCACTTGTGCTGCCAATTTGCTCAATCCCGACAAGCGGAGTCACCTAGTGCAG” was tested, and the binding signal was 8220 fluorescence intensity (a.u.). “GGTTTGGTTGGGGTTTAGGTCTCGGGGCGGCGCGGAGGCGCGGAGTCACCTAGTGCAG” was tested, and the binding signal was 17700 fluorescence intensity (a.u.). For “TCCTCTTCGCCGGCTGCCGCTCCTCTCCCCGCTCGTCTTTCGGAGTCACCTAGTGCAG”, the binding signal was 9440 fluorescence intensity (a.u.). For “GGCGTGTTGTGTTCGGGTGGGTGCTGCGCAGGCTGCTGTACGGAGTCACCTAGTGCAG”, the binding signal was 17300 fluorescence intensity (a.u.). “TTCACAGTGTAGTTGTTTTATTTAGCCAGTATTTTTTTTTCGGAGTCACCTAGTGCAG” was tested, and the binding signal was 8820 fluorescence intensity (a.u.). In the case of “CGGTCAAACATGTGCTAAAAAGTCAACGGTGTCAAATATTCGGAGTCACCTAGTGCAG”, the binding signal is reported as 11400 fluorescence intensity (a.u.). With “CATCCCTAGTCGGCGTCTTGTCATCGCCGCCCCAATCTCGCGGAGTCACCTAGTGCAG” the binding signal was 8260 fluorescence intensity (a.u.). “TTGCTGTCTTGCGTGTTCATGCTGCCCCGCGGGCGTTGAGCGGAGTCACCTAGTGCAG” was tested, and the binding signal was 9010 fluorescence intensity (a.u.). “TTAATCTTCACGCGTTTGCTTACTCCTATATATATATGTACGGAGTCACCTAGTGCAG” was tested, and the binding signal was 9730 fluorescence intensity (a.u.). In the case of “TTCTCTCCCTCCCGGCCGCCGCCCCGCCCCGCCCATCTTGCGGAGTCACCTAGTGCAG”, the binding signal is reported as 9110 fluorescence intensity (a.u.). For “ACACTTTGATCCCGATCGATGGCGCCATCCACTAATTGATCGGAGTCACCTAGTGCAG”, the binding signal was 10700 fluorescence intensity (a.u.). In the case of “AAGCGGTACCATGGGCGGGAGGGTATTTCTGTCCTTTTGTCGGAGTCACCTAGTGCAG”, the binding signal is reported as 17600 fluorescence intensity (a.u.). With “ACGCCGTTGACTTTTTAAGCAACATTTGACCATTCGTTTTCGGAGTCACCTAGTGCAG” the binding signal was 30000 fluorescence intensity (a.u.). In the case of “TACATGTGGGTCCCATGGGTTTTATTATCTTTTTCGGATCCGGAGTCACCTAGTGCAG”, the binding signal is reported as 9360 fluorescence intensity (a.u.).
